For three compounds, Percent Effect results are on record in ChEMBL document CHEMBL3988442, “University of Dundee, Small-Polar-MMV Screening Library” (2021).

Set-up in all cases: scale not given: direction of the effect not stated beside the values
Assay [1] addresses Protein translocase subunit SecA (Escherichia coli (strain K12)) (UniProt P10408). Description: Assay to Identify E. coli SecA ATPase Inhibitors. In kind it is functional. The following applies: 30 µM.
For assay [2], the target named is T1, Ubiquitin-activating enzyme e1, putative (Leishmania donovani (strain BPK282A1)) (UniProt E9BSI1).
T1 sequence (whole entry): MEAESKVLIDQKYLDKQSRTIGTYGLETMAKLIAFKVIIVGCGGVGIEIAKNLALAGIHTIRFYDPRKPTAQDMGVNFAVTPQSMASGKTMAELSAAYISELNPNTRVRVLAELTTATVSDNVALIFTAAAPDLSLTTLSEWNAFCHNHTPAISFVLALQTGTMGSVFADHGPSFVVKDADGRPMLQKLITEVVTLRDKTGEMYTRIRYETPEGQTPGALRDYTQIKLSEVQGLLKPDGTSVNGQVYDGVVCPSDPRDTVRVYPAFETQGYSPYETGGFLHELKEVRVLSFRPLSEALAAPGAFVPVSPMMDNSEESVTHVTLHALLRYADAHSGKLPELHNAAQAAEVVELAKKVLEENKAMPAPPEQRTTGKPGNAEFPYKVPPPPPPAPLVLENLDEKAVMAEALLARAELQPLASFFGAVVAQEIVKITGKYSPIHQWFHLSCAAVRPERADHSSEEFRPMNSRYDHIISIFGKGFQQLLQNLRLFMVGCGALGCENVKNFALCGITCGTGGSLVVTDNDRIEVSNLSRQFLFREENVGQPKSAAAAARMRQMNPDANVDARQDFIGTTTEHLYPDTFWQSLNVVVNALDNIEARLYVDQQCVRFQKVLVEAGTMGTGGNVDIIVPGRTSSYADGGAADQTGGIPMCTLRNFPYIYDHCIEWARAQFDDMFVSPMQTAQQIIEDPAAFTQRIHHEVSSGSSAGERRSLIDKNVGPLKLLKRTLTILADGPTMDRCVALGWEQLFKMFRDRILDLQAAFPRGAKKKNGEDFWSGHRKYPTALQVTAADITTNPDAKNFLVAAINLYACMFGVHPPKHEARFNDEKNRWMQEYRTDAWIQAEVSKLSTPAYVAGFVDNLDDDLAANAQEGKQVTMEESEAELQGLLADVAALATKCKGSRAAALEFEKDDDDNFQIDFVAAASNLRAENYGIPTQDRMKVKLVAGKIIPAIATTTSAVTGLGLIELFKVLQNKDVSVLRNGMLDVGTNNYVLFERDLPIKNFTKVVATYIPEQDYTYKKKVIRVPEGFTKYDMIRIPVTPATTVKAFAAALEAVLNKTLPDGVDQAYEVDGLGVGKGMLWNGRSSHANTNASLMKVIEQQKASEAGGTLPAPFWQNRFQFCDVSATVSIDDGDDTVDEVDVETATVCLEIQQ
Description: Leishmania donovani Ubiquitin Activating Enzyme (LdE1). In kind it is functional. The following applies: 30 µM.

For assay [3], the target named is T2, Aspartate--tRNA(Asp/Asn) ligase (Mycobacterium tuberculosis (strain ATCC 25618 / H37Rv)) (UniProt P9WFW3). Also: in the data most compounds retested in dose-response had high values.
T2 sequence (whole entry): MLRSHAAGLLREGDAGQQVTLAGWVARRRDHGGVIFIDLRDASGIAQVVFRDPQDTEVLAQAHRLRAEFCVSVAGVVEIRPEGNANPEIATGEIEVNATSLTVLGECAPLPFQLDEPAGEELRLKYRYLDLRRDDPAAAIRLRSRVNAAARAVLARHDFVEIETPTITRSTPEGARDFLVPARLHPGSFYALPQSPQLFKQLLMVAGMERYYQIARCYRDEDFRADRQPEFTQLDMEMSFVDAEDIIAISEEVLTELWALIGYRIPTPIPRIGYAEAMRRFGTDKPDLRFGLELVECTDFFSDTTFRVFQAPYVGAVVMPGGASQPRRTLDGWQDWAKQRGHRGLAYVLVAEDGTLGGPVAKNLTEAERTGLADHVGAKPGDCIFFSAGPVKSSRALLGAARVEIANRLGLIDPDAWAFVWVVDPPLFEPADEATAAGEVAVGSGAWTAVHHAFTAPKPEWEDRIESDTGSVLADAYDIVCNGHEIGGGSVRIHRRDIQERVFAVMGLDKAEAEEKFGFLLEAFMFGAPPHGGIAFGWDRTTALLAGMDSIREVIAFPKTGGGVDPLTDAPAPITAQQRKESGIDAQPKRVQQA
Description: Assay for Asp RNA synthetase-1 from Mycobacterium tuberculosis. In kind it is functional. The following applies: 30 µM.

Assay [4] concerns the target Sialic acid-binding Ig-like lectin 9 (Homo sapiens) (UniProt Q9Y336). The assay is described as follows: Hs-Siglec9 ALPHAscreen SOP 20170721. The following applies: 10 µM.
A further assay relates to Trypanosoma cruzi. Description: Trypanosoma cruzi phosphomannomutase and mannose-1-phosphate guanylyltransferase assay. The following applies: 10 µM. In kind it is functional.
Assay [5] concerns the target T3, Arginase-2, mitochondrial (Homo sapiens) (UniProt P78540).
T3 sequence (whole entry): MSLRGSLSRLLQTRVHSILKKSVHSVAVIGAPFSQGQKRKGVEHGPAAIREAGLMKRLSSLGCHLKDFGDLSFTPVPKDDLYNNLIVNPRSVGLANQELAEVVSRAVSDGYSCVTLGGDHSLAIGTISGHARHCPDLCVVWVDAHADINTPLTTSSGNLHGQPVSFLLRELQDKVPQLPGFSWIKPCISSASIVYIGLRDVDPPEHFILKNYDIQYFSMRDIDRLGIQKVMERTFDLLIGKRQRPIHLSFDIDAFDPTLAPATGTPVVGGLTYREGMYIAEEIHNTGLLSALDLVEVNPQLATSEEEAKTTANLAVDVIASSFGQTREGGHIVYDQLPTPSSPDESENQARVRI
The assay is described as follows: in vitro enzyme assay to detect the production of urea directly proportional to the activity of Arginase II. Also: in the data most compounds retested in dose-response had high values. It counts as functional. The following applies: 33.3 µM.

Assay [6] concerns the target T4, Proteasome subunit beta (Trypanosoma cruzi) (UniProt O96673).
T4 sequence (whole entry): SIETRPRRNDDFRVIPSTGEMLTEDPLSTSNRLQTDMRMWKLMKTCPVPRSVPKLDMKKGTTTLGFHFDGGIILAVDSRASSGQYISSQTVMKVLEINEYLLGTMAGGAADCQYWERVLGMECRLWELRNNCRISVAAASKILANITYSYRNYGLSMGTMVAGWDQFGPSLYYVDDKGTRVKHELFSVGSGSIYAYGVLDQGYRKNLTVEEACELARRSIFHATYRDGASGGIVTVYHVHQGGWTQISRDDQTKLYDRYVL
The assay is described as follows: Trypanosoma cruzi proteasome chymotrypsin-like activity (TcProtChymo) assay. Also: in the data most compounds retested in dose-response had high values. In kind it is functional. The following applies: 9.37 µM.

The species named for another assay is Homo sapiens. Description: To identify inhibition of the IFN signalling (Jak-Stat) pathway via expression of an eGFP reporter gene under the control of an IFN-stimulated response element (ISRE) containing MxA promoter. The following applies: 30 µM. In kind it is functional.
Assay [7] has as its target Shiga toxin 2 (Escherichia coli O157:H7) (UniProt P09385+P09386). Description: E. coli 0.157:H7 Shiga Toxin SOP - stx2 screening assay. In kind it is functional. The following applies: 30 µM.
In assay [8] the target is T5, Tyrosyl-tRNA synthetase, putative (Trypanosoma cruzi (strain CL Brener)) (UniProt Q4DSP6).
T5 sequence (whole entry): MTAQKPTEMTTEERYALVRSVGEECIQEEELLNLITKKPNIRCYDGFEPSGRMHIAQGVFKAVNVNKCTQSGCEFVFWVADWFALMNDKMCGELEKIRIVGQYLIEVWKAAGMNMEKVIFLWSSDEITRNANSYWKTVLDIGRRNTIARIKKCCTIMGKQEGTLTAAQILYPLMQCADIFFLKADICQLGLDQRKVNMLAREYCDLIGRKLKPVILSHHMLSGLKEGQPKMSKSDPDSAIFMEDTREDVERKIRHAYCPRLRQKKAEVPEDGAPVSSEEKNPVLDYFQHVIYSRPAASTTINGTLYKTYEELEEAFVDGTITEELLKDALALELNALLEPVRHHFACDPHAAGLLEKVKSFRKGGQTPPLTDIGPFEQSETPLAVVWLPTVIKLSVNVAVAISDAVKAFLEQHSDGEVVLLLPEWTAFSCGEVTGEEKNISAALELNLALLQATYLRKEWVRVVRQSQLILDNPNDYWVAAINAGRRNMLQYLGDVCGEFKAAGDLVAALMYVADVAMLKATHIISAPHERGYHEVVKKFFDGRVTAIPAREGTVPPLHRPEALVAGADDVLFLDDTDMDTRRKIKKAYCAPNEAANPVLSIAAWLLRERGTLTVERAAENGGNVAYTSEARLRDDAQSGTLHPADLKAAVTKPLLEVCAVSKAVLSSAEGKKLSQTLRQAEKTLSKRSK
The assay is described as follows: Trypanosoma cruzi tyrosyl tRNA synthetase (TcYRS) _High Tyrosine SOP. Also: in the data most compounds retested in dose-response had high values. It counts as functional. The following applies: 30 µM.

The target of assay [9] is T5, Tyrosyl-tRNA synthetase, putative (Trypanosoma cruzi (strain CL Brener)). Description: Trypanosoma cruzi tyrosyl tRNA synthetase (TcYRS) SOP. The following applies: 30 µM. In kind it is functional.
In assay [10] the target is Chromo domain-containing protein 1 (Saccharomyces cerevisiae (strain ATCC 204508 / S288c) (Baker's yeast)) (UniProt P32657). The assay is described as follows: ScCHD-1 Enzyme Inhibition Assay. Also: in the data most compounds retested in dose-response had high values. In kind it is functional. The following applies: 30 µM.
Chromo domain-containing protein 1 (Saccharomyces cerevisiae (strain ATCC 204508 / S288c) (Baker's yeast)), sequence (P32657 whole entry, the tested form may be a part): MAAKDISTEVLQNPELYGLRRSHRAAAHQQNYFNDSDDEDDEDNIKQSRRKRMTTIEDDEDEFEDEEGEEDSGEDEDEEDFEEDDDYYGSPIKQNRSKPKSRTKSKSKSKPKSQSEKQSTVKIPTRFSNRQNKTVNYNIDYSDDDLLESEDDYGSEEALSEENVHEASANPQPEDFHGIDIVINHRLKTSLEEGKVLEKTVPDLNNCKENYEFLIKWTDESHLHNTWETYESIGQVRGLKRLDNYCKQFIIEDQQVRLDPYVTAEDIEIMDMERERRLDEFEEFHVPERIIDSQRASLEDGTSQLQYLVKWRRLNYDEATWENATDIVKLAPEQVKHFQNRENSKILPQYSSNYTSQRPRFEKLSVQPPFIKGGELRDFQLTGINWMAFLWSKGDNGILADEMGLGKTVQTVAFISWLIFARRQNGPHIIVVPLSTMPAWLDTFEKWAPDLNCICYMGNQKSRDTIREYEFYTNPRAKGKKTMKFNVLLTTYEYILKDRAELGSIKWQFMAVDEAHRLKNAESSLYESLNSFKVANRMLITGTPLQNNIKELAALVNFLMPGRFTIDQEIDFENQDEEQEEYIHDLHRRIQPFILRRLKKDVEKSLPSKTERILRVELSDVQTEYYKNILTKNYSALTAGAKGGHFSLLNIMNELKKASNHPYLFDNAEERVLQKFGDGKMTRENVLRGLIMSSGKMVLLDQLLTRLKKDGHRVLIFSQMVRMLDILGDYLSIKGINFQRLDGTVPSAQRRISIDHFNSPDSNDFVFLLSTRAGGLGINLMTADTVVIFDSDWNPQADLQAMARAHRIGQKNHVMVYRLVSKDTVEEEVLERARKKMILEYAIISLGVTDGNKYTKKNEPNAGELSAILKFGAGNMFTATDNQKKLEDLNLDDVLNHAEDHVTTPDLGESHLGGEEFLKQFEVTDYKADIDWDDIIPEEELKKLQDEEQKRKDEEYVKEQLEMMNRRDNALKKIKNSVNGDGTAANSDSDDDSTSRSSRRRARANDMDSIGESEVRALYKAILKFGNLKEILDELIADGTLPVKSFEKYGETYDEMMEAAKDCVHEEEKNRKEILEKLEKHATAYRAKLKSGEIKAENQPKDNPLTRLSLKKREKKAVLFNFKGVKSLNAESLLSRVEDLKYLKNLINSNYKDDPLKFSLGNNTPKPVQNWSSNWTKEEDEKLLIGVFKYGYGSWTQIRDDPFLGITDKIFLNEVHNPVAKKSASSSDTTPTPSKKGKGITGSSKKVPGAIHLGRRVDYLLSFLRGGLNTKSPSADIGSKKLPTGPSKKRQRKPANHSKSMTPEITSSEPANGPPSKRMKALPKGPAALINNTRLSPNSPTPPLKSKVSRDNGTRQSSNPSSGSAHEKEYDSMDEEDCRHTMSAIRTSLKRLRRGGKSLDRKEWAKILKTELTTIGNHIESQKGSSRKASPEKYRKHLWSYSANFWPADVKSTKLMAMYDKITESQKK

The structures appear in SMILES notation. For part of these data: Measured potencies and affinities stand elsewhere.

Protein translocase subunit SecA (Escherichia coli (strain K12)), sequence (P10408 whole entry): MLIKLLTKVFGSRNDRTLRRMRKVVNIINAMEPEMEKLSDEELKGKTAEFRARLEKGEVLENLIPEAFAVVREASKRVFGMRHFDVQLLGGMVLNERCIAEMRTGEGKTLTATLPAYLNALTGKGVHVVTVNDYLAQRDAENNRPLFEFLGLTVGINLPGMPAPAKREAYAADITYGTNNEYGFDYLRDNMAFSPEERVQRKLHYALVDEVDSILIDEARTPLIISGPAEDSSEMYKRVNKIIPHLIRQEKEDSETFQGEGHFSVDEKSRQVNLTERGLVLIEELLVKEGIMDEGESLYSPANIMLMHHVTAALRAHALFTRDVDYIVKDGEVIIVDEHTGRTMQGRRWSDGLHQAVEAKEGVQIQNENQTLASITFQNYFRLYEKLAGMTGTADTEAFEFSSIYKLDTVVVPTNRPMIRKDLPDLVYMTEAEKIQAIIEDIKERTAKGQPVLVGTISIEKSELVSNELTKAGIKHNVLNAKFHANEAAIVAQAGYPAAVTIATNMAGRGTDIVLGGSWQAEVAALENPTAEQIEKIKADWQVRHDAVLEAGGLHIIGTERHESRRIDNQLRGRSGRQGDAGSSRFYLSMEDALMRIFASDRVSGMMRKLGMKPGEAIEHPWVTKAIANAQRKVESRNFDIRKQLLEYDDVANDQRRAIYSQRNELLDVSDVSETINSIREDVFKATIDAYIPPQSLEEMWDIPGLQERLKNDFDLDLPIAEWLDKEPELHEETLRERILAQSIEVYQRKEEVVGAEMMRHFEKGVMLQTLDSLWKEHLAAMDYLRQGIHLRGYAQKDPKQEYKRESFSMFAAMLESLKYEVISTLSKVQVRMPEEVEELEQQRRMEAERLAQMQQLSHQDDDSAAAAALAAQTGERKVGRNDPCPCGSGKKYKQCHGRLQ
Sialic acid-binding Ig-like lectin 9 (Homo sapiens), sequence (Q9Y336 whole entry): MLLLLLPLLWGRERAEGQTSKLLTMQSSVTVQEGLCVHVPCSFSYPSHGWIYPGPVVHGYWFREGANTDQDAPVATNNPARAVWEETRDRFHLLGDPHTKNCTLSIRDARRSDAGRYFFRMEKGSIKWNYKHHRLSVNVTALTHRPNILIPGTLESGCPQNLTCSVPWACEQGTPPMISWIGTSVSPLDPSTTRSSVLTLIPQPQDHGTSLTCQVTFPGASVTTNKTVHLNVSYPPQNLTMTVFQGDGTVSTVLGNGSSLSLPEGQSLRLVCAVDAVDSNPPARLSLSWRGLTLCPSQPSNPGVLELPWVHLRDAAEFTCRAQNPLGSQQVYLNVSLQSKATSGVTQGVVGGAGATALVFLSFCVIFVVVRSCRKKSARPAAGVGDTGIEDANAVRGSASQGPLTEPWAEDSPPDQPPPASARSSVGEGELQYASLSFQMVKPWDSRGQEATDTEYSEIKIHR

As to `NC[C@H]1[C@H]2CN(Cc3ccccc3)C[C@@H]12`, the Percent Effect is -1.98% in [1]; 19.5% in [2]; -0.091% in assay [3]; 2.06% in [4]; -0.938% with Trypanosoma cruzi; 1.83% in assay [5]. The Percent Effect is 7.81% in [6]; 31% in the assay filed under Homo sapiens; -5.17% in assay [7]; 4.83% in [8]; 15% in assay [9]; -6.97% in assay [10].

`NC(=O)CN1CCCN(C(=O)Cc2ccc3c(c2)OCO3)CC1`: the Percent Effect in assay [1] is -0.196%; in assay [2], 5.33%; in assay [3], -1.81%; in [4] it was 2.43%; in the assay on Trypanosoma cruzi it was -7.43%; in assay [5] it was 3.55%. Further, the Percent Effect is 3.48% in assay [6]; 12% in the assay filed under Homo sapiens; -21.4% in assay [7]; 3.68% in assay [8]; 10.3% in assay [9]; -7.19% in [10].

For the compound `CCc1ccc(CN2CCN(C)c3ncccc3C2)o1`, the Percent Effect is -8.73% in assay [1]; 1.3% in assay [2]; -0.259% in [3]; 15.1% in assay [4]; -1.27% with Trypanosoma cruzi; -3.24% in [5]. The Percent Effect was 7.68% in assay [6]; 6.96% in the assay listed under Homo sapiens; 1.33% in [7]; 3.68% in assay [8]; -5.13% in assay [9]; -4.2% in assay [10].
